Among the data in PubChem BioAssay (NCATS) are Potency and activity (max response) values, retold here.

“And” between values parts separate entries of the source, which are not always exact repeats. Equal values may be shown once. Inconclusive results are not listed. Values without a mark were called inactive. The source made the active and inactive calls. The call rests on the fitted dose curve; in most records, active means well fitted curve in the direction sought with a large enough effect; inconclusive means small, poorly fitted or top-dose-only effect, or another doubt; inactive means no such curve, though single readings can be large; an effect the other way counts as inactive or inconclusive.

The nature of assay [1]: Viability qHTS for spleen associated tyrosine kinase inhibitor (SYKi) drug resistant MV4-11 cells (AID 1963824). Further: nearly all actives have a fitted effect of over 35% in size. Further: potency means the concentration at half of the fitted maximal effect. In short, it runs like this: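 SYK-inhibitor-resistant MV4-11 AML cells were seeded at 500 per well onto compound and cultured 72 hours (37 °C, 5% CO2). CellTiter-Glo was then added, and after 10 min at room temperature, luminescence gave viability.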
Assay [2] can be described thus: Quantitative highthroughput screen to assess conditional lethalithy of NOMO1 cells grown in RPMI1640 with dialyzed fetal bovine serum (RPMI+ds) (AID 1963877). Further: nearly all actives have a fitted effect of over 30% in size. Further: potency means the concentration at half of the fitted maximal effect.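 On Viability: series mostly up to about 46 µM; 100% = DMSO control wells and 0% = empty wells.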 The method in brief:
(§1)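 Each medium arm—HPLM with 10% dialyzed FBS, or RPMI1640 with 5 mM glucose and 10% untreated or dialyzed FBS—was screened against an 11-point, 3-fold compound titration for 48 h at 37 °C, with CellTiter-Glo luminescence as endpoint.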

A short description of assay [3]: Quantitative highthroughput screen to assess conditional lethalithy of NOMO1 cells grown in Human Plasma-Like Medium with dialyzed fetal bovine serum (HPLM+ds) (AID 1963878). Further: nearly all actives have a fitted effect of over 35% in size. Further: potency means the concentration at half of the fitted maximal effect.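 On Viability: 100% = DMSO wells and 0% = empty wells on each plate.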 In short, it runs like this:
as §1

Assay [4] is described as follows: Quantitative highthroughput screen to assess conditional lethalithy of P12 Ichikawa cells grown in Human Plasma-Like Medium with dialyzed fetal bovine serum (HPLM+ds) (AID 1963879). Further: nearly all actives have a fitted effect of over 35% in size. Further: potency means the concentration at half of the fitted maximal effect. On Viability: series mostly up to about 46 µM. The following applies: Potency: viability. In short, it runs like this: as §1
The nature of assay [5]: Quantitative highthroughput screen to assess conditional lethalithy of P12 Ichikawa cells grown in RPMI1640 with dialyzed fetal bovine serum (RPMI+ds) (AID 1963880). Further: nearly all actives have a fitted effect of over 35% in size. Further: potency means the concentration at half of the fitted maximal effect.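 On Viability: 100% = DMSO wells and 0% = empty wells on each plate.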 The following applies: Potency: P12-Ichikawa viability. In short, it runs like this: as §1
Assay [6] is described as follows: Quantitative highthroughput screen to assess conditional lethalithy of P12 Ichikawa cells grown in RPMI1640 with untreated serum (RPMI+s) (AID 1963881). Further: nearly all actives have a fitted effect of over 35% in size. Further: potency means the concentration at half of the fitted maximal effect.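 On Viability: series mostly up to about 46 µM; 100% = DMSO wells and 0% = empty wells without cells.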 The following applies: Potency: viability. The method in brief:
as §1

Assay [7] in a line: Quantitative highthroughput screen to assess conditional lethalithy of SEM cells grown in Human Plasma-Like Medium with dialyzed fetal bovine serum (HPLM+ds) (AID 1963882). Further: nearly all actives have a fitted effect of over 35% in size. Further: potency means the concentration at half of the fitted maximal effect. On Viability: series mostly up to about 46 µM. The method in brief: as §1
The nature of assay [8]: Quantitative highthroughput screen to assess conditional lethalithy of SEM cells grown in RPMI1640 with unreated serum (RPMI+s) (AID 1963883). Further: nearly all actives have a fitted effect of over 35% in size. Further: potency means the concentration at half of the fitted maximal effect.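 On Viability: 100% = DMSO wells and 0% = empty wells without cells.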 In short, it runs like this:
as §1

A short description of assay [9]: Cellular viability qHTS for adrenocortical cancer (ACC) cell line SW-13 (AID 1963989). Further: nearly all actives have a fitted effect of over 65% in size. Further: potency means the concentration at half of the fitted maximal effect.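 On activity (max response): cells grown in serum-free medium with ITS supplement; on the % scale 0 is the no-effect control and ±100 the full control effect.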 The following applies: SW-13 ACC cells viability, CellTiter-Glo, 48 h; activity (max response): active compounds read low. In short, it runs like this:
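IC50 and maximal-response values come from four-parameter logistic fits of titration data. SW-13 cells in serum-free medium received compounds (up to 46 uM final) for 48 h before CellTiter-Glo luminescence.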

The nature of assay [10]: Cellular viability qHTS for adrenocortical cancer (ACC) cell line NCI-H295R (AID 1963990). Further: nearly all actives have a fitted effect of over 60% in size. Further: potency means the concentration at half of the fitted maximal effect. The method in brief: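 Adrenocortical carcinoma cells, suspended at 300 000 cells/mL in serum-free DMEM plus ITS, rested overnight before pin transfer of compound. After two days' incubation, ATP-dependent luminescence was recorded and curve-fitted.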
A short description of assay [11]: Quantitative highthroughput screen to assess conditional lethalithy of SEM cells grown in RPMI1640 with dialyzed fetal bovine serum (RPMI+ds) (AID 1963884). Further: nearly all actives have a fitted effect of over 35% in size. Further: potency means the concentration at half of the fitted maximal effect.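 On Viability: series mostly up to about 46 µM; 100% = DMSO control wells and 0% = empty wells without cells.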 The method in brief: as §1
A short description of assay [12]: Quantitative highthroughput screen to assess conditional lethalithy of NOMO1 cells grown in RPMI1640 with untreated serum (RPMI+s) (AID 1963876). In short, it runs like this: as §1

`CCCOc1ccc(C(=O)OCCN(CC)CC)cc1N`: the Potency entry in [1], in assay [2], in [3], in assay [4], in assay [5] and in assay [6] was “inactive” in each case. Further, the Potency result in assay [7], in [8] and in [10] was “inactive” each time. The activity (max response) in [9] is -2.3% and -19.7%.
Consider `CCC(C)N(C)C(=O)c1cc2ccccc2c(-c2ccccc2Cl)n1` (stereo not given), for which the Potency in assay [1] is 18.6 µM (active). The Potency entry in assay [2], in [3], in assay [4], in [5], in assay [6] and in assay [7] was “inactive” throughout. In addition, in assay [8], the Potency result was “inactive”. Besides, the activity (max response) in assay [9] was -6.79%.
Turning to `CCN(CC)CCCCNc1nc2cc(Cl)c(Cl)cc2nc1-c1ccc(-c2cccs2)s1`, the Potency was 4.68 µM (active) in assay [1], 20.9 µM (active) in assay [3], 26.4 µM (active) in assay [5] and 7.08 µM (active) in assay [10].
As to `Cc1ccccc1C(C(=O)NC1CCCCC1)N(C(=O)Cn1ccnc1C)c1cccc(F)c1` (stereo not given), in assay [1], the Potency is 9.34 µM (active). Moreover, the Potency entry in assay [2], in [3], in assay [4], in [5], in [6] and in [7] was “inactive” each time. Also, the Potency result in assay [8], in assay [11] and in assay [10] was “inactive” in each case. The activity (max response) in [9] was -14.8%.
`Cc1ccc(C(=O)N(CCCN)[C@@H](c2oc3cc(Cl)ccc3c(=O)c2Cc2ccccc2)C(C)C)cc1`: the Potency in assay [1] is 0.0083 µM (active); in assay [10], 0.316 µM (active). For the same compound, the Potency entry in assay [12], in assay [6], in assay [7], in assay [8] and in [11] was “inactive” throughout.
Turning to `COc1ccc(-c2ccc3c(N4CCOCC4)nc(N4C[C@@H](C)O[C@@H](C)C4)nc3n2)cc1CO`, the Potency is 1.32 µM (active) in assay [1]; 4.69 µM (active) in [2]; 1.32 µM (active) in assay [3]; 1.05 µM (active) in assay [6]; 1.48 µM (active) in assay [7]; 1.87 µM (active) in [8]. For the same compound, the Potency in [11] is 2.64 µM (active); in [10] it was 0.631 µM (active).
With `CC(C)(Sc1ccc(CCN(CCCCC2CCCCC2)C(=O)NC2CCCCC2)cc1)C(=O)O`, the Potency in assay [1] was 18.6 µM (active). For the same compound, the Potency result in [3], in assay [6], in [7], in assay [8], in [11] and in assay [10] was “inactive” in each case. Moreover, in assay [9], the activity (max response) was 4.08%.
Take `COc1cc2c(NC3CCN(C(C)C)CC3)nc(C3CCCCC3)nc2cc1OCCCN1CCCC1`: the Potency was 3.32 µM (active) in assay [1]; 20.9 µM (active) in [2]; 23.5 µM (active) in assay [3]; 20.9 µM (active) in assay [5]; 23.5 µM (active) in assay [6]; 16.6 µM (active) in [7]. The Potency in [8] is 26.4 µM (active); in [9], 17.8 µM (active); in assay [10], 12.6 µM (active).
On to `CCCCC(C)(C)[C@H](O)C=C[C@H]1[C@H](O)CC(=O)[C@H]1CC=CCCCC(=O)O`, for which the Potency in [1] is 0.148 µM (active); in assay [3], 20.9 µM (active); in [5], 23.5 µM (active); in assay [6] it was 26.4 µM (active); in assay [7] it was 20.9 µM (active). Besides, in assay [10], the Potency entry was “inactive”.
On to `CN(C(=O)c1ccc(F)cc1C(F)(F)F)C1CCN(c2nnc(-c3ccnn3C)c3ccccc23)CC1`, for which the Potency in [1] was 18.4 µM (active). The Potency result in assay [12], in assay [7], in assay [8] and in assay [10] was “inactive” in each case. For the same compound, the activity (max response) in assay [9] was -13.3%.
Consider `O=c1[nH]c(=O)n(C2CCCO2)cc1F` (stereo not given), for which, in assay [1], the Potency was 18.6 µM (active). Besides, the Potency result in [2], in [3], in assay [4], in assay [8] and in assay [10] was “inactive” throughout.
For `O=C(Nc1cccc2c(=O)cc(-c3nn[nH]n3)oc12)c1ccc(OCCCCc2ccccc2)cc1`, the Potency result in assay [1] was “inactive”. In addition, the Potency is 23.5 µM (active) in assay [3], 18.7 µM (active) in [6] and 9.35 µM (active) in assay [8]. Also, the activity (max response) in assay [9] is 13.6%.
On to `O=C(NCc1ccncc1)C12C[C@H]3C[C@@H](C1)CC(c1ccc(Cl)cc1)(C3)C2`, for which the Potency is 11.8 µM (active) in assay [1]; 18.7 µM (active) in assay [3]; 11.8 µM (active) in assay [4]; 20.9 µM (active) in [5]; 20.9 µM (active) in assay [6]; 14.8 µM (active) in [7]. The values for the Potency in [8] and in assay [11] were 7.43 µM (active) and 13.2 µM (active), respectively. Further, the Potency result in [10] was “inactive”.
On to `COc1ccc2cc(-c3nc(-c4ccc(S(C)=O)cc4)[nH]c3-c3ccncc3)ccc2c1` (stereo not given), for which the Potency was 9.34 µM (active) and 13 µM (active) in [1]; 28.2 µM (active) in assay [10]. The Potency result in [2], in assay [3], in assay [4], in assay [7], in assay [8] and in [11] was “inactive” throughout.
Take `NCCCC(O)(P(=O)(O)O)P(=O)(O)O`: the Potency entry in assay [1] and in assay [10] was “inactive” in each case. Also, the Potency in assay [2] is 16.6 µM (active); in assay [7], 16.6 µM (active); in assay [8], 2.96 µM (active); in assay [11] it was 3.72 µM (active). Besides, the activity (max response) in assay [9] was -4.27%.
Turning to `CCOC(=O)c1c(CSc2ccccc2)n(C)c2cc(Br)c(O)c(CN(C)C)c12`, the Potency in [1] was 10.5 µM (active). The Potency result in assay [3], in [4], in assay [7] and in [11] was “inactive” each time.
`N#CC1(c2cccc(C(=O)Nc3cc(Oc4ccc5nc(NC(=O)C6CC6)sc5n4)ccc3F)c2Cl)CC1`: the Potency in assay [1] was 0.58 µM (active); in assay [2], 2.09 µM (active); in assay [3], 1.32 µM (active); in [4] it was 5.9 µM (active); in assay [5], 2.64 µM (active); in [6] it was 5.26 µM (active). Further, the Potency in assay [8] was 3.72 µM (active).
